The values that follow come from PubChem BioAssay (NCI).

Each structure is given as a SMILES string. About 83,000 compounds went through this panel and 20% of them were active in at least one assay; those are over-represented in the sample as a whole.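 Step 1: grow cells in 96-well plates. Step 2: add test compound at a single concentration. Step 3: incubate 48 h. Step 4: record percent growth.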 Unmarked numbers belong to inactive results. Active and inactive are the calls of the source. The calls were made as follows: active = growth percent below 10; inactive = the rest.

The first assay concerns 786-0 renal. The assay is described as follows: NCI-60 one-dose screen, 48 h (100 = growth as untreated, 0 = no growth, -100 = all killed). Particulars: 10 µM unless noted.
With `CC(C)(C)c1nc2c(s1)c1nc(N)ncc1c1ccc(NS(=O)(=O)c3c(F)cccc3F)c(F)c12`, the growth is 66.1%.

On to `COc1cc(C(=O)N2CCN(c3ccccc3OC)CC2)c(NC(=O)c2cnccn2)cc1OCc1ccccc1`, for which the growth is 87.3%.

Turning to `c1ccc(-c2cn3ccnc3c(-c3ccc4c(c3)ncn4C3CCCCC3)n2)cc1`, the growth is 91.8%.

With `C#Cc1ccccc1NC(=O)c1sc2nc3c(cc2c1N)CCCCC3`, the growth is 123%.

`O=C1[C@@H](OS(=O)(=O)CC(F)(F)F)[C@H](c2ccc(F)cn2)N1c1cc2c3ccccc3ccc2c2ccccc12`: the growth was 71.7%.

On to `CC(C)CSc1nc(Nc2ccccc2)c(C#N)c(-c2ccc(F)cc2)n1`, for which the growth is -45.6% (active).

In a further assay the test system is COLO 205 colon. The assay is described as above. Particulars: 10 µM unless noted.
For the molecule `Cc1cc2ccccc2c[n+]1CC(=O)c1ccc(-c2ccccc2)cc1`, the growth was 32.5%.

For `COC(=O)c1ccc2c(c1)n(Cc1ccc3ccccc3c1)c[n+]2Cc1ccc2ccccc2c1`, the growth is 3.66% (active).

Regarding `Cc1c(Cl)cccc1NC(=O)c1sc2nc3c(cc2c1N)CCCCC3`, the growth was 9.8% (active).

For the molecule `C=C1C(=O)O[C@H]2[C@H]1CC/C(COC(=O)c1cn(C)c3ccccc13)=C\CC[C@@]1(C)O[C@@H]21`, the growth was -80.4% (active).

As to `Sc1cccc2cccnc12`, the growth was 24.4%.

Turning to `O=C(CCl)N1CCCc2ccccc21`, the growth was 108%.

Consider `Cc1cccc(C)c1NC(=O)CN(CC(C)C)CC(O)COc1ccccc1` (stereo not drawn), for which the growth is 100%.

Take `OCCNc1nc(NCCO)nc(Nc2ccc(C3=NN(c4cc(Cl)cc(Cl)c4)C(c4ccc(Cl)cc4)C3)cc2)n1` (stereo not drawn): the growth is 7.12% (active).

In the case of `CC(C)(C)c1nn(-c2ccccc2)c2c1COCN2Cc1ccc(Cl)cc1`, the growth was 101%.

In the case of `NS(=O)(=O)c1ccc(N2Cc3cc(Cl)ccc3OC3=C2C(=O)N(CC2CCCCC2)C3=O)cc1`, the growth was -83.2% (active).

Turning to `C#C[C@@]1(O)[C@@H](CO)O[C@@H](n2cc(-c3ccco3)c3c(N)ncnc32)[C@@H]1O`, the growth is 46.4%.

Consider `NC(=O)CN1C(=O)c2ccccc2C1=O`, for which the growth was 110%.

`CC1CCCN(CCCCCOc2ccc3oc4ccc(Cl)cc4c(=O)c3c2)C1` (stereo not drawn): the growth is 57.5%.

Regarding `O=c1[nH]c(-c2cccc(F)c2)cc2cc(F)ccc12`, the growth is -2.11% (active).

As for `O=C(O)COc1ccc2c(=O)c3sc4c(=O)c5ccccc5c(=O)c4c3c(=O)c2c1`, the growth is -46.2% (active).

As for `CCOC(=O)/C=C1\SC(=Nc2ccc(C#N)cc2)N(CCN2C(=O)/C(=C/C(=O)OCC)SC2=Nc2ccc(C#N)cc2)C1=O`, the growth was 18.6%.

As for `COC(=O)/C=C1\SC(=Nc2ccc(F)cc2)N(CCc2c[nH]c3ccccc23)C1=O`, the growth is 126%.

In the case of `CCN1CCN(Cc2ccc(NC(=O)c3cccc(C#Cc4cccc5[nH]nc(N)c45)c3)cc2C(F)(F)F)CC1`, the growth was -76.2% (active).

In the case of `CC[C@H](Nc1ncnc2nc[nH]c12)c1nc2cccc(CC(=O)c3ccc(C(=O)NO)cc3)c2c(=O)n1-c1ccccc1`, the growth was 95.4%.

Turning to `CC(=O)OCC1OC(OC2C(COC(C)=O)OC(OCCC[S-])C(OC(C)=O)C2OC(C)=O)C(OC(C)=O)C(OC(C)=O)C1OC(C)=O.[Au+].c1ccc(CN2[CH-]N(Cc3ccccc3)C(c3ccccc3)=C2c2ccccc2)cc1` (stereo not drawn), the growth is -37.4% (active).

On to `O=S(=O)(O)c1ccc(N=NSc2ccc3ccccc3c2)cc1`, for which the growth was 108%.

In the case of `C[C@H]1[C@H](C)CC[C@]2(C(=O)OCCOCCOCC[P+](c3ccccc3)(c3ccccc3)c3ccccc3)CC[C@]3(C)C(=CC[C@@H]4[C@@]5(C)CC[C@H](OC(=O)C(Cl)Cl)C(C)(C)[C@@H]5CC[C@]43C)[C@H]12`, the growth is -7.06% (active).

Take `O=c1c2ccccc2oc2ccc(OCCCCCN3CCCCCC3)cc12`: the growth is 43.6%.

With `Nc1c(C(=O)Nc2ccccn2)sc2nc3c(cc12)C(=O)CCC3`, the growth is 7.57% (active).

Take `COc1ccc(-n2cc(-c3ccc(Cl)c(Cl)c3)[nH]c2=O)cc1OC`: the growth is 109%.

Take `Cc1ccc(C(=O)/C(=C/c2ccc([N+](=O)[O-])cc2)S(=O)Cc2ccccc2)cc1` (stereo not drawn): the growth was -26.4% (active).

`C=CCn1c(CN2CCN(c3cc4c(cc3F)c(=O)c(C(=O)O)cn4C3CC3)CC2)n[nH]c1=S`: the growth was 102%.

For `CC(=O)c1ccc(NC(=O)CSc2nnc(-c3cc(-c4ccc(C)cc4)nc4ccccc34)o2)cc1`, the growth was 77.4%.

With `Cn1cc(-c2ccc3c(c2)ncn3-c2ccc(CC(=O)Nc3cc(C(C)(C)C)on3)cc2)cn1`, the growth was 38.2%.

In the case of `CN(C)[C@@H]1C(=O)C(C(N)=O)=C(O)[C@@]2(O)C(=O)C3=C(O)c4c(O)cc(CN5CCc6ccccc6C5)c(Cl)c4C[C@H]3C[C@@H]12`, the growth was -78.3% (active).

With `CC(=O)Oc1c2c(nc3c1c1ccccc1n3Cc1ccccc1)-c1ccccc1C2`, the growth is 97.9%.

Consider `CC(C)(C)c1nc2c(s1)c1nc(N)ncc1c1ccc(NS(=O)(=O)c3c(F)cccc3F)c(F)c12`, for which the growth was 4.03% (active).

Turning to `COc1cc(C(=O)N2CCN(c3ccccc3OC)CC2)c(NC(=O)c2cnccn2)cc1OCc1ccccc1`, the growth was 99.4%.

For `c1ccc(-c2cn3ccnc3c(-c3ccc4c(c3)ncn4C3CCCCC3)n2)cc1`, the growth is 99.7%.

Regarding `C#Cc1ccccc1NC(=O)c1sc2nc3c(cc2c1N)CCCCC3`, the growth was 105%.

In the case of `O=C1[C@@H](OS(=O)(=O)CC(F)(F)F)[C@H](c2ccc(F)cn2)N1c1cc2c3ccccc3ccc2c2ccccc12`, the growth was 101%.

With `CC(C)CSc1nc(Nc2ccccc2)c(C#N)c(-c2ccc(F)cc2)n1`, the growth is 20.3%.
